# Bioassay records: PubChem BioAssay, National Center for Advancing Translational Sciences (NCATS)
# Prx2 Sm inh = inhibitors of Schistosoma mansoni peroxiredoxin 2; AID 448; actives 0.07% (n = 65,000); Potency, µM; S. mansoni Prx2 activity coupled to TGR/GSH (TGR is thioredoxin glutathione reductase), NADPH fluorescence loss, qHTS
#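 qHTS, coupled TGR/Prx2 format; 15 min compound preincubation at RT; reaction started with H2O2 (2.5 mM aliquot); kinetic NADPH fluorescence decrease, ex 365/em 450 nm.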
# AmpC nodet inh = blocks E. coli AmpC beta-lactamase in absence of detergent. AmpC nitrocefin hydrolysis, absorbance 480 nm, no detergent. actives 1.8% (n = 71,000). Potency, µM (highest dose often 28.7 µM). P00811. AID 585
# Target sequence (P00811 whole entry, looked up): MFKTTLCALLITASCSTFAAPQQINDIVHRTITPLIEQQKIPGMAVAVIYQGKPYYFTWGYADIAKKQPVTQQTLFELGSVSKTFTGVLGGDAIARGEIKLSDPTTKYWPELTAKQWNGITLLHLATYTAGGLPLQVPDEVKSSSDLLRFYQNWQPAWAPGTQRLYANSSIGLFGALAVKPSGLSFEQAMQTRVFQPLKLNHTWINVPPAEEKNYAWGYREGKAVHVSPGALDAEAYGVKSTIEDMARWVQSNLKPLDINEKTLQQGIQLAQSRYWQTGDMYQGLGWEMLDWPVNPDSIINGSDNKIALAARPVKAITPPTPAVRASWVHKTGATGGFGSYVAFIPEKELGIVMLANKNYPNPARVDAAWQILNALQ
#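 AmpC in 20 mM phosphate buffer pH 7.0 was preincubated 15 min at room temperature with compounds. Nitrocefin (800 uM stock) was then added and hydrolysis followed at 480 nm every 20 s for 4 min.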
# AmpC det inh = blocks E. coli AmpC beta-lactamase in presence of detergent | AID 584 | purified AmpC, nitrocefin hydrolysis with detergent | Potency, µM (titrated, usually from 28.7 µM) | actives 0.09% (n = 71,000); active = well fitted curve in the direction sought with a large enough effect; inconclusive = small, poorly fitted or top-dose-only effect
#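 E. coli AmpC (5.3 nM) in 20 mM phosphate pH 7.0 with 0.01% Triton X-100, preincubated 15 min RT with compound; nitrocefin (2 uL of 800 uM stock) hydrolysis followed by 480 nm absorbance every 20 s over 4 min.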
# LT uptake inh = anthrax lethal toxin internalization inhibition | actives 0.67% (n = 70,000) | Cells, anthrax lethal toxin internalization, FRET ratio (460/530) | Potency, µM (series often up to 40 µM), actives largely listed as inhibitors; also: nearly all actives have a fitted effect of over 50% in size
# Numbers stand for hits; . = inactive; ? = inconclusive; / = no result given; ! = not active in a repeat; [ ] = remark or other dose. A selection: hits, their analogues and other compounds. The true share with any hit is near 2.4%. Unless noted, calls follow the shape of the full dose curve.
SMILES,Prx2 Sm inh,AmpC nodet inh,AmpC det inh,LT uptake inh
Cc1ccccc1-c1ccc2ncnc(N(C)C)c2c1,.,.,.,.
COc1ccc(CCNc2nc(N3CCCCC3)nc(N3CCCCC3)n2)cc1OC,.,.,.,6.31µM
O=C(O)CC1Sc2ccccc2NC1=O (configuration not stated),.,.,.,.
O=C(CCl)c1ccccc1,/,.,.,12.6µM
CCN1C(=O)[C@H]2[C@H]3[C@H](O)[C@H](O)C/C(=N/OC[C@@H](O)COCc4ccco4)[C@@H]3CC[C@@H]2C1=O,/,/,/,.[8 µM]
N#Cc1nc(-c2ccccc2F)oc1N1CCCC1,.,.,.,.
CCn1c(CCCc2nc3c([nH]2)c(=O)n(C)c(=O)n3C)nc2c1c(=O)n(C)c(=O)n2C,.,.[5.75 µM],.[5.75 µM],.[8 µM]
Cc1c(NC(=O)CCCCCN2C(=O)C3C4C=CC(C4)C3C2=O)c(=O)n(-c2ccccc2)n1C (configuration not stated),.,2.5µM[single pt active],.,.
CCCCC(=O)Nc1cc(N(C)C)nc2ccccc12,.,.,.,.
O=C(CC1Oc2ccccc2NC1=O)NCCCN1CCOCC1 (configuration not stated),.,.,.,.
O=C(NC1CCCC1)c1ccc(CS(=O)(=O)c2ccc(Br)cc2)o1,.,3.98µM[single pt active],.,.
CCOC(=O)c1cnc2c(C)c(Cl)ccc2c1N1CCOCC1,.,3.98µM[single pt active],.,.
CC1CCCCN1CCNC(=O)c1cc2c(-c3ccccc3F)nn(C)c2s1 (configuration not stated),.,3.98µM[single pt active],.,7.94µM
CC(C)CNc1oc(-c2ccc(F)cc2)nc1C#N,.,3.98µM[single pt active],.,?
O=C(O)CCNc1ncnc2nc[nH]c12,.,.[5.75 µM],.[5.75 µM],.[8 µM]
NCCSCCC(=O)O,.,.[5.75 µM],.[5.75 µM],.[8 µM]
O=C(CCN1C(=O)C2C3C=CC(C3)C2C1=O)NCCc1ccccc1 (configuration not stated),.,.,.,.
COc1ccc(/C=C/N(CCc2ccc(OC)c(OC)c2)C(=O)C(F)(F)F)cc1,/,/,/,.[8 µM]
O=C(NCc1cccs1)c1cc2c(s1)-c1ccccc1OC2,.,15.8µM,.,?
CC(=O)OC[C@@H]1O[C@H](C/C=N\O[C@@H](C)c2cc(-c3c(C)cc(C)cc3C)no2)C=C[C@@H]1OC(C)=O,/,/,/,.[1.6 µM]
Cc1ccc(-n2ncc3c(=O)[nH]c(SCC(=O)N4CCOCC4)nc32)cc1,.,.,.,.
Cc1ccc2c(c1)NC(=O)C(CC(=O)NCCCN1CCCCC1C)O2 (configuration not stated),.,.,.,.
COc1ccc(CNC(=O)C(c2cccs2)N(C(=O)c2csnn2)C2CC2)cc1 (configuration not stated),.,.,.,7.9µM
CCCCN(C)CCCNC(=O)CC1Oc2ccccc2NC1=O (configuration not stated),.,4µM[single pt active],.,.
CCOc1ccc(CN2C(=O)CCC2(C)C(=O)NCc2cccnc2)cc1 (configuration not stated),.,.,.,.
SMILES,Prx2 Sm inh,AmpC nodet inh,AmpC det inh,LT uptake inh
COC(=O)c1cc(NC2c3ccccc3C(=O)N2c2cccnc2)cc(C(=O)OC)c1 (configuration not stated),.,4µM[single pt active],.,.
Oc1ccc(Cl)cc1Cc1ccccc1,/,.,.,?
CCOC(=O)N1CCN(c2c(N3CCN(c4ccccn4)CC3)c(=O)c2=O)CC1,.,4µM[single pt active],.,.
COc1ccc(CC(=O)Nc2cccc(-c3nnc(-c4cccc(C)c4)o3)c2)cc1OC,.,.,.,?
CC(=O)Nc1ccc(C(=O)CCl)cc1,/,.,.,13µM
Cn1cccc1Cc1nnc(SCC(=O)N2CCOCC2)n1-c1ccc(F)cc1,.,3.98µM[single pt active],.,.
CC(Sc1nc(-c2ccccc2)cc(C(F)(F)F)n1)C(=O)N1CCCC1 (configuration not stated),.,4µM[single pt active],.,.
CC(CCC(=O)O)(c1cc(Br)c(O)c(Br)c1)c1cc(Br)c(O)c(Br)c1,.,.[5.75 µM],.[5.75 µM],.[8 µM]
O=C(CSCc1ccco1)c1ccc(Cl)s1,.,10µM,.,.
O=C(O)C[C@H](Cc1ccccc1Cl)C(=O)O,.,.[5.75 µM],.[5.75 µM],.[8 µM]
O=C(Cn1c(=O)oc2cc(S(=O)(=O)N3CCCCCC3)ccc21)NC1CCCCCCC1,.,4µM[single pt active],.,.
Cc1nc2ccccc2c2oc(C(=O)N3CCN(C(=O)c4ccco4)CC3)cc12,.,.,.,.
Clc1cc(Cl)c(-c2cc(Cl)c(Cl)cc2Cl)cc1Cl,/,.,.,3.16µM
CC(C)OCCCNC(=O)Cn1ncc2c(=O)oc3ccccc3c21,.,.,.,.
Cn1c(C(=O)NCCN2CCN(Cc3ccccc3)CC2)cc2c(=O)n(C)c3ccccc3c21,.,?,.,.
COc1ccc(-n2c(=O)c(-c3cccs3)nc3cnc(Oc4ccccc4)nc32)cc1,.,.,.,?
CC1CCN(S(=O)(=O)c2ccc3c(c2)oc(=O)n3CC(=O)NCc2ccc3c(c2)OCO3)CC1,.,4µM,.,?
COc1ccc(-c2[nH]ncc2-c2cnn(-c3ccccc3)c2)c(O)c1,.,.,.,13µM
CN(C)CCCN1c2ccccc2Sc2ccc(Cl)cc21,.,.,.,?
O=C(CC1CCCCC1)N1CCN(c2ccccn2)CC1,.,.,.,.
Cc1nc(N)nc2ccccc12,.,.[5.75 µM],.[5.75 µM],.[8 µM]
CN1c2cc3c(cc2N=C(c2ccc(C(=O)O)cc2)c2ccccc21)C(C)(C)CCC3(C)C,/,/,/,10µM
C=CC[C@@H](C(=O)O)c1ccccc1,.,.[5.75 µM],.[5.75 µM],.[8 µM]
CO[C@]1(NC(=O)Cc2cccs2)C(=O)N2C(C(=O)O)=C(COC(N)=O)CS[C@H]21,.,5.01µM,5.01µM,5.01µM
CC1C(=O)OC2C(O)C34C5CC(C(C)(C)C)C36C(OC(=O)C6O)OC4(C(=O)O5)C12O (configuration not stated),.,.,.,.
SMILES,Prx2 Sm inh,AmpC nodet inh,AmpC det inh,LT uptake inh
O=c1c(-c2ccc3c(c2)OCCO3)coc2c(CN3CCOCC3)c(O)ccc12,.,.,.,.
COC(=O)c1cc(-c2ccc(Br)cc2)on1,.,3.98µM[single pt active],.,.
Cc1cccc2cc(C#N)c(SCC(=O)N3CC(=O)Nc4ccccc43)nc12,.,15.8µM[single pt active],.,.
Cn1c(=O)n(CC(=O)Nc2ccc(F)cc2)c2ccccc21,.,.,.,.
O=C(c1ccc2c(=O)n(Cc3ccc4c(c3)OCO4)c(=S)[nH]c2c1)N1CCCCC1,.,16µM[single pt active],.,.
CC1CCC(NC(=O)C2(C)CCC(=O)N2Cc2cccnc2)CC1 (configuration not stated),.,3.98µM[single pt active],.,.
CN(C1CCCCC1)S(=O)(=O)c1ccc2c(c1)c(=O)c(C(=O)NCCN1CCCC1)cn2C,.,.,.,10µM
O=C(c1ccco1)N1CCN(c2nc3ccccc3n3nnnc23)CC1,.,.,.,.
